# Results reported in PubChem BioAssay AID1159580 (chemical genetic matrix, 2015).
# Screen size: about 5,500 compounds; about 2,000 (36%) were called active. Not shown: some 18% with an inconclusive outcome. This is one part of the list. A number with no mark means an inactive call. Rule as the data show it: active = normalized growth mostly below about 0.91 (no sharp cut-off); inconclusive = no clear call, values can overlap the other calls; inactive = mostly above about 0.92.
# Test: chemical genetic growth profiling, strain panel (AID 1159580);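 also: tested at 20 µM; growth read once vehicle control cultures reached saturation at 30 °C; 1 = growth at the plate median or of vehicle wells; lower values mean less growth of the strain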
# Settings: growth OD
# [1] = S. cerevisiae deletion strains, locus YDL101C, strain DUN1, hits give low values
# [2] = S. cerevisiae deletion strains, locus YHR030C, strain SLT2, hits give low values
smiles,measurement,setting,value
CC(C)(C)C(=O)c1sc2sc(C(=O)C(C)(C)C)c(N)c2c1N,normalized growth,"S. cerevisiae deletion strains, locus YAR019C, strain CDC15, hits give low values",0.993
same,normalized growth,"S. cerevisiae deletion strains, locus YBL105C, strain PKC1, hits give low values",0.992
same,normalized growth,"S. cerevisiae deletion strains, locus YBR135W, strain CKS1, hits give low values",0.984
same,normalized growth,"S. cerevisiae deletion strains, locus YBR136W, strain MEC1, hits give low values",0.984
same,normalized growth,"S. cerevisiae deletion strains, locus YBR160W, strain CDC28, hits give low values",0.994
same,normalized growth,"S. cerevisiae deletion strains, locus YDL017W, strain CDC7, hits give low values",0.993
same,normalized growth,"S. cerevisiae deletion strains, locus YDL028C, strain MPS1, hits give low values",0.992
same,normalized growth,[1],0.981
same,normalized growth,"S. cerevisiae deletion strains, locus YDL108W, strain KIN28, hits give low values",0.989
same,normalized growth,"S. cerevisiae deletion strains, locus YDL132W, strain cdc53, hits give low values",0.975
same,normalized growth,"S. cerevisiae deletion strains, locus YDL214C, strain PRR2, hits give low values",0.835
same,normalized growth,"S. cerevisiae deletion strains, locus YDR052C, strain DBF4, hits give low values",0.999
same,normalized growth,"S. cerevisiae deletion strains, locus YDR054C, strain cdc34, hits give low values",0.983
same,normalized growth,"S. cerevisiae deletion strains, locus YDR226W, strain ADK1, hits give low values",0.976
same,normalized growth,"S. cerevisiae deletion strains, locus YDR477W, strain SNF1, hits give low values",0.875
same,normalized growth,"S. cerevisiae deletion strains, locus YER123W, strain YCK3, hits give low values",0.752
same,normalized growth,"S. cerevisiae deletion strains, locus YER133W, strain GLC7, hits give low values",0.862
same,normalized growth,"S. cerevisiae deletion strains, locus YFL009W, strain cdc4, hits give low values",0.988
same,normalized growth,"S. cerevisiae deletion strains, locus YFL029C, strain CAK1, hits give low values",0.991
same,normalized growth,"S. cerevisiae deletion strains, locus YFR003C, strain YPI1, hits give low values",0.997
same,normalized growth,"S. cerevisiae deletion strains, locus YFR019W, strain FAB1, hits give low values",0.47 (active)
same,normalized growth,"S. cerevisiae deletion strains, locus YFR028C, strain CDC14, hits give low values",0.982
same,normalized growth,"S. cerevisiae deletion strains, locus YGR040W, strain KSS1, hits give low values",0.879
same,normalized growth,"S. cerevisiae deletion strains, locus YGR052W, strain FMP48, hits give low values",0.689
same,normalized growth,"S. cerevisiae deletion strains, locus YGR092W, strain DBF2, hits give low values",0.894
same,normalized growth,[2],0.152 (active)
same,normalized growth,"S. cerevisiae deletion strains, locus YHR079C, strain IRE1, hits give low values",0.274 (active)
same,normalized growth,"S. cerevisiae deletion strains, locus YHR082C, strain KSP1, hits give low values",0.62
same,normalized growth,"S. cerevisiae deletion strains, locus YHR205W, strain SCH9, hits give low values",0.872
same,normalized growth,"S. cerevisiae deletion strains, locus YIL147C, strain SLN1, hits give low values",0.995
same,normalized growth,"S. cerevisiae deletion strains, locus YJL095W, strain BCK1, hits give low values",0.52
same,normalized growth,"S. cerevisiae deletion strains, locus YJL128C, strain PBS2, hits give low values",0.931
same,normalized growth,"S. cerevisiae deletion strains, locus YJL157C, strain FAR1, hits give low values",0.785
same,normalized growth,"S. cerevisiae deletion strains, locus YJR016C, strain ILV3, hits give low values",0.99
same,normalized growth,"S. cerevisiae deletion strains, locus YJR066W, strain TOR1 (second series), hits give low values",0.823
same,normalized growth,"S. cerevisiae deletion strains, locus YJR066W, strain TOR1, hits give low values",0.589
same,normalized growth,"S. cerevisiae deletion strains, locus YKL048C, strain ELM1, hits give low values",0.983
same,normalized growth,"S. cerevisiae deletion strains, locus YKL067W, strain YNK1, hits give low values",0.902
same,normalized growth,"S. cerevisiae deletion strains, locus YKL101W, strain HSL1, hits give low values",0.962
same,normalized growth,"S. cerevisiae deletion strains, locus YKL193C, strain SDS22, hits give low values",0.987
same,normalized growth,"S. cerevisiae deletion strains, locus YKL203C, strain TOR2, hits give low values",0.936
same,normalized growth,"S. cerevisiae deletion strains, locus YLR113W, strain HOG1, hits give low values",0.663 (active)
same,normalized growth,"S. cerevisiae deletion strains, locus YLR133W, strain CKI1, hits give low values",0.888
same,normalized growth,"S. cerevisiae deletion strains, locus YLR403W, strain SFP1, hits give low values",0.851
same,normalized growth,"S. cerevisiae deletion strains, locus YML070W, strain DAK1, hits give low values",0.704
same,normalized growth,"S. cerevisiae deletion strains, locus YMR001C, strain CDC5, hits give low values",0.993
same,normalized growth,"S. cerevisiae deletion strains, locus YMR205C, strain PFK2 (second series), hits give low values",0.965
same,normalized growth,"S. cerevisiae deletion strains, locus YMR277W, strain FCP1, hits give low values",0.989
same,normalized growth,"S. cerevisiae deletion strains, locus YNL006W, strain LST8, hits give low values",0.999
same,normalized growth,"S. cerevisiae deletion strains, locus YNL020C, strain ARK1, hits give low values",0.892
same,normalized growth,"S. cerevisiae deletion strains, locus YNL161W, strain CBK1, hits give low values",0.994
same,normalized growth,"S. cerevisiae deletion strains, locus YNL183C, strain NPR1, hits give low values",0.855
same,normalized growth,"S. cerevisiae deletion strains, locus YNL207W, strain RIO2, hits give low values",0.989
same,normalized growth,"S. cerevisiae deletion strains, locus YNL222W, strain SSU72, hits give low values",0.993
same,normalized growth,"S. cerevisiae deletion strains, locus YNL307C, strain MCK1 (second series), hits give low values",0.97
same,normalized growth,"S. cerevisiae deletion strains, locus YOL078W, strain AVO1, hits give low values",0.987
same,normalized growth,"S. cerevisiae deletion strains, locus YOL136C, strain PFK27, hits give low values",0.6 (active)
same,normalized growth,"S. cerevisiae deletion strains, locus YOR061W, strain CKA2, hits give low values",0.915
same,normalized growth,"S. cerevisiae deletion strains, locus YOR119C, strain RIO1, hits give low values",1.01
same,normalized growth,"S. cerevisiae deletion strains, locus YOR231W, strain MKK1, hits give low values",0.682
same,normalized growth,"S. cerevisiae deletion strains, locus YOR329C, strain SCD5, hits give low values",0.991
same,normalized growth,"S. cerevisiae deletion strains, locus YPL031C, strain PHO85, hits give low values",0.804
same,normalized growth,"S. cerevisiae deletion strains, locus YPL153C, strain RAD53, hits give low values",0.692
same,normalized growth,"S. cerevisiae deletion strains, locus YPL204W, strain HRR25, hits give low values",0.646 (active)
same,normalized growth,"S. cerevisiae deletion strains, locus YPL209C, strain IPL1, hits give low values",0.993
same,normalized growth,"S. cerevisiae deletion strains, locus YPL256C, strain CLN2, hits give low values",0.326 (active)
same,normalized growth,"S. cerevisiae deletion strains, locus YPR025C, strain CCL1, hits give low values",0.991
same,normalized growth,"S. cerevisiae deletion strains, locus YPR106W, strain ISR1, hits give low values",0.995
same,normalized growth,"S. cerevisiae deletion strains, locus YPR111W, strain DBF20, hits give low values",0.99
same,normalized growth,"S. cerevisiae deletion strains, strain NNK1, hits give low values",0.996
same,normalized growth,"S. cerevisiae deletion strains, strain TSCII, hits give low values",0.994
CC(C)(C)c1ccc(-c2cc(N)c(C(N)=O)s2)cc1,normalized growth,"S. cerevisiae deletion strains, locus YAL013W, strain DEP1, hits give low values",0.978
same,normalized growth,"S. cerevisiae deletion strains, locus YBR229C, strain ROT2, hits give low values",0.997
same,normalized growth,"S. cerevisiae deletion strains, locus YCL061C, strain MRC1, hits give low values",1.01
same,normalized growth,[1],1.01
same,normalized growth,"S. cerevisiae deletion strains, locus YDR150W, strain NUM1, hits give low values",0.974
same,normalized growth,"S. cerevisiae deletion strains, locus YEL061C, strain CIN8, hits give low values",0.967
same,normalized growth,"S. cerevisiae deletion strains, locus YGR078C, strain PAC10, hits give low values",1.01
same,normalized growth,[2],0.761
same,normalized growth,"S. cerevisiae deletion strains, locus YHR087W, strain rtc3, hits give low values",1.02
same,normalized growth,"S. cerevisiae deletion strains, locus YJR043C, strain POL32, hits give low values",0.979
same,normalized growth,"S. cerevisiae deletion strains, locus YJR075W, strain HOC1, hits give low values",1
same,normalized growth,"S. cerevisiae deletion strains, locus YKL190W, strain CNB1, hits give low values",1
same,normalized growth,"S. cerevisiae deletion strains, locus YLR039C, strain RIC1, hits give low values",0.93
same,normalized growth,"S. cerevisiae deletion strains, locus YLR058C, strain SHM2 (second series), hits give low values",1.01
same,normalized growth,"S. cerevisiae deletion strains, locus YLR085C, strain ARP6, hits give low values",0.987
same,normalized growth,"S. cerevisiae deletion strains, locus YLR262C, strain YPT6, hits give low values",0.827
same,normalized growth,"S. cerevisiae deletion strains, locus YML094W, strain GIM5, hits give low values",1.01
same,normalized growth,"S. cerevisiae deletion strains, locus YMR219W, strain ESC1, hits give low values",0.996
same,normalized growth,"S. cerevisiae deletion strains, locus YMR263W, strain SAP30, hits give low values",0.967
same,normalized growth,"S. cerevisiae deletion strains, locus YMR307W, strain GAS1, hits give low values",0.881
same,normalized growth,"S. cerevisiae deletion strains, locus YNL153C, strain GIM3, hits give low values",1
same,normalized growth,"S. cerevisiae deletion strains, locus YNL298W, strain CLA4 (second series), hits give low values",0.966
same,normalized growth,"S. cerevisiae deletion strains, locus YNL322C, strain KRE1, hits give low values",0.985
same,normalized growth,"S. cerevisiae deletion strains, locus YNR030W, strain Alg12, hits give low values",0.942
same,normalized growth,"S. cerevisiae deletion strains, locus YOL006C, strain TOP1, hits give low values",0.946
same,normalized growth,"S. cerevisiae deletion strains, locus YPL055C, strain LGE1, hits give low values",0.916
same,normalized growth,"S. cerevisiae deletion strains, locus YPL241C, strain CIN2, hits give low values",0.983
same,normalized growth,"S. cerevisiae deletion strains, locus YPR135W, strain CTF4, hits give low values",0.783
same,normalized growth,"S. cerevisiae strains, strain wild type, hits give low values",0.989
